Data reported in the supplement of paper PMC10849652.
The full data set covers some 8,800 targets. This sample favours those with a hit. About 0.5% of all pairs of compound and target were hits.

Tests used:
Assay in all cases: log2 fold change, soluble protein after heating vs DMSO (PISA); higher = thermal stabilisation; K562 lysate, 10 uM; active = over 0.2 and 3.5 SD of the protein, either way, in both replicates (recomputed)
[1] = compound: C#Cc1cccc(Nc2ncnc3cc(OCCOC)c(OCCOC)cc23)c1 [erlotinib]
In short: (§1)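 Soluble protein was defined as the supernatant remaining after 21,000xg for 90 min, following pooling of heated aliquots and adjustment to 0.5% NP-40 at 4°C. Before that, crude K562 extract at 1 mg/mL protein in PBS pH 7.4 with 1 mM MgCl2 was treated with 10 μM compound for 30 min and heated for 3 min across 48°C-58°C. Quantification used TMTpro 16plex LC-MS/MS with channel sums equalised, and values are log-two fold changes in thermal stability relative to solvent controls from duplicates.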

[2] = compound: C/C(=N\NC(=O)C1=CC(=CC=C1)S(=O)(=O)N2CCOCC2)/C3=C(C=CC(=C3)Cl)O
In short: as §1

[3] = compound: C1=CC(=CC=C1C2=NC3=C(N2)C=C(C=C3)C(=O)N)OC4=CC=C(C=C4)Cl
In short: as §1

[4] = compound: C1=CC2=C(C=CC(=C2)/C=C\3/C(=O)NC(=NCC4=CC=CS4)S3)N=C1
In short: as §1

[5] = compound: C1=CC2=NC=CN=C2C=C1/C=C/3\C(=O)NC(=O)S3
In short: as §1

[6] = compound: C1=CC=C(C=C1)C2=NC(=C(N2)C3=CC=NC=C3)C4=CC(=C(C=C4)Cl)O
In short: as §1

[7] = compound: C1=CC=C2C(=C1)C3=NNC4=CC=CC(=C43)C2=O
In short: as §1

[8] = compound: C1CCN(C1)C(=O)NC2=CC=CC(=C2)NC3=NC=C(C(=N3)NCCC4=CN=CN4)Br
In short: as §1

[9] = compound: C1CN(CCC1(CC2=CC=C(C=C2)Cl)N)C3=NC=NC4=C3C=CN4
In short: as §1

[10] = compound: C1COCCN1CCN2C3=CC=CC=C3N=C2NC(=O)C4=CC(=CC=C4)[N+](=O)[O-] [IRAK-1-4 Inhibitor I]
In short: as §1

Measured: log2 fold change

WDR24 (UniProt Q96S15)
inactive: [1] 0.023 | [2] 0.014 | [3] 0.029 | [4] -0.042 | [5] -0.018 | [6] 0.058 | [7] -0.012 | [8] -0.034 | [9] -0.007 | [10] 0.034

USP10 isoform 2 (UniProt Q14694)
inactive: [1] 0.022 | [2] -0.032 | [3] 0.01 | [4] 0.007 | [5] -0.017 | [6] 0.023 | [7] -0.028 | [8] -0.033 | [9] -0.034 | [10] -0.005

XPOT (UniProt O43592)
inactive: [1] 0.017 | [2] -0.013 | [3] -0.041 | [4] -0.003 | [5] 0.032 | [6] -0.011 | [7] -0.021 | [8] -0.004 | [9] 0.025 | [10] 0.016

VAV1 (UniProt P15498)
inactive: [1] 0.02 | [2] 0.081 | [3] -0.022 | [4] 0.001 | [5] -0.043 | [6] 0.037 | [7] -0.082 | [8] -0.004 | [9] -0.002 | [10] -0.009

WDR77 (UniProt Q9BQA1)
inactive: [1] -0.008 | [2] -0.073 | [3] -0.018 | [4] 0.025 | [5] -0.021 | [6] -0.009 | [7] 0.011 | [8] 0.004 | [9] 0.014 | [10] 0.002

VASP (UniProt P50552)
inactive: [1] 0.001 | [2] -0.028 | [3] 0.017 | [4] -0.006 | [5] -0.035 | [6] -0.003 | [7] -0.02 | [8] -0.006 | [9] 0.035 | [10] 0.014

YES1 (UniProt P07947)
inactive: [1] -0.045 | [2] 0.064 | [3] 0.005 | [4] -0.045 | [5] -0.023 | [6] -0.031 | [7] -0.105 | [8] 0.027 | [9] 0.016 | [10] 0.003

WDHD1 (UniProt O75717)
inactive: [1] 0.013 | [2] 0.025 | [3] -0.004 | [4] 0.019 | [5] 0.002 | [6] 0.006 | [7] -0.005 | [8] 0 | [9] 0.025 | [10] -0.017

ZFYVE19 (UniProt Q96K21)
inactive: [1] -0.017 | [2] -0.056 | [3] 0.016 | [4] -0.024 | [5] -0.026 | [6] 0.055 | [7] 0.007 | [8] -0.031 | [9] 0.012 | [10] -0.027

USP8 (UniProt P40818)
inactive: [1] -0.011 | [2] -0.034 | [3] 0.026 | [4] -0.004 | [5] -0.034 | [6] 0.014 | [7] -0.028 | [8] -0.014 | [9] 0.006 | [10] -0.019

XPO5 (UniProt Q9HAV4)
inactive: [1] 0.026 | [2] 0.024 | [3] -0.02 | [4] 0.005 | [5] 0 | [6] -0.003 | [7] -0.044 | [8] 0.008 | [9] 0.035 | [10] -0.015

WDR7 (UniProt Q9Y4E6)
inactive: [1] 0.05 | [2] -0.076 | [3] -0.016 | [4] -0.059 | [5] -0.001 | [6] -0.005 | [7] -0.038 | [8] 0.018 | [9] 0.042 | [10] 0.01

ZMYND8 isoform 19 (UniProt Q9ULU4)
inactive: [1] -0.012 | [2] -0.058 | [3] 0.023 | [4] 0.011 | [5] -0.037 | [6] 0.024 | [7] -0.077 | [8] -0.021 | [9] 0.018 | [10] -0.025

VAMP2 (UniProt P63027)
Chain of UniProt P63027 (P63027 whole entry, looked up): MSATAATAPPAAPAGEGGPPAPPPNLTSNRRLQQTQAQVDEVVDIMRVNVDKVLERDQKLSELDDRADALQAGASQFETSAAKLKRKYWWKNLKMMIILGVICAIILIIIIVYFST
inactive: [1] -0.083 | [2] 0.055 | [3] -0.024 | [4] -0.063 | [5] 0.063 | [6] -0.082 | [7] -0.037 | [8] 0.081 | [9] -0.009 | [10] -0.033

ZBTB33 (UniProt Q86T24)
inactive: [1] 0 | [2] 0.012 | [3] 0.101 | [4] 0.062 | [5] 0.144 | [6] -0.025 | [7] -0.101 | [8] -0.053 | [9] 0.068 | [10] -0.042

ZDHHC18 (UniProt Q9NUE0)
inactive: [1] 0.265 | [2] -0.057 | [3] -0.371 | [4] -0.052 | [5] -0.135 | [6] 0.004 | [7] 0.038 | [8] -0.022 | [9] 0.075 | [10] 0.13

WIPI2 (UniProt Q9Y4P8)
Chain of UniProt Q9Y4P8 (Q9Y4P8 whole entry, looked up): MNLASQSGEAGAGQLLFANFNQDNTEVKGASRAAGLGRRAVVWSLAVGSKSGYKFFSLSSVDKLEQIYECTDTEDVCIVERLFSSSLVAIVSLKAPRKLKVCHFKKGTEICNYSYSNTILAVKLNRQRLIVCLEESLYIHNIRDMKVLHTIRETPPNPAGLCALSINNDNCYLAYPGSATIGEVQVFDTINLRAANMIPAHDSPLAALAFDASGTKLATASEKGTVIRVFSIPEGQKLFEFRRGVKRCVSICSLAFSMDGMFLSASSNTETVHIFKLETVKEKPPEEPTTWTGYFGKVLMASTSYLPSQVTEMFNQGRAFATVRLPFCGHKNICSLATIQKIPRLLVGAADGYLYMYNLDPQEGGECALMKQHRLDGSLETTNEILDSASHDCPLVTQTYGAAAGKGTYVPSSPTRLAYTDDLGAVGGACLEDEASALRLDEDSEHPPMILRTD
inactive: [1] -0.006 | [2] -0.042 | [3] -0.009 | [4] 0.064 | [5] -0.037 | [6] -0.003 | [7] 0.035 | [8] -0.054 | [9] -0.047 | [10] 0.021

VARS (UniProt P26640)
inactive: [1] 0.031 | [2] 0.035 | [3] -0.031 | [4] 0.007 | [5] 0.03 | [6] 0.019 | [7] -0.035 | [8] 0.021 | [9] -0.002 | [10] 0.011

VRK1 (UniProt Q99986)
inactive: [1] 0.009 | [2] -0.05 | [3] 0.002 | [4] 0.049 | [5] 0.015 | [6] 0.024 | [7] -0.02 | [8] 0 | [9] 0.02 | [10] -0.02

VAV3 isoform 4 (UniProt Q9UKW4)
inactive: [1] 0.035 | [2] 1.07 | [3] -0.029 | [4] -0.144 | [5] 0.117 | [6] 0.012 | [7] -0.133 | [8] 0.148 | [9] -0.08 | [10] -0.017

YME1L1 (UniProt Q96TA2)
inactive: [1] 0.018 | [2] -0.136 | [3] -0.029 | [4] 0.026 | [5] 0.053 | [6] 0 | [7] 0.011 | [8] -0.006 | [9] 0.041 | [10] 0.033

YWHAQ (UniProt P27348)
inactive: [1] 0.026 | [2] 0.046 | [3] 0.016 | [4] 0.012 | [5] 0.017 | [6] 0.014 | [7] 0.021 | [8] -0.006 | [9] 0.022 | [10] 0.013

VANGL1 (UniProt Q8TAA9)
inactive: [1] 0 | [2] -0.043 | [3] -0.088 | [4] 0.022 | [5] -0.149 | [6] -0.377 | [7] -0.01 | [8] -0.072 | [9] 0.004 | [10] 0.182

VPS13C (UniProt Q709C8)
Chain of UniProt Q709C8 (Q709C8 whole entry, looked up): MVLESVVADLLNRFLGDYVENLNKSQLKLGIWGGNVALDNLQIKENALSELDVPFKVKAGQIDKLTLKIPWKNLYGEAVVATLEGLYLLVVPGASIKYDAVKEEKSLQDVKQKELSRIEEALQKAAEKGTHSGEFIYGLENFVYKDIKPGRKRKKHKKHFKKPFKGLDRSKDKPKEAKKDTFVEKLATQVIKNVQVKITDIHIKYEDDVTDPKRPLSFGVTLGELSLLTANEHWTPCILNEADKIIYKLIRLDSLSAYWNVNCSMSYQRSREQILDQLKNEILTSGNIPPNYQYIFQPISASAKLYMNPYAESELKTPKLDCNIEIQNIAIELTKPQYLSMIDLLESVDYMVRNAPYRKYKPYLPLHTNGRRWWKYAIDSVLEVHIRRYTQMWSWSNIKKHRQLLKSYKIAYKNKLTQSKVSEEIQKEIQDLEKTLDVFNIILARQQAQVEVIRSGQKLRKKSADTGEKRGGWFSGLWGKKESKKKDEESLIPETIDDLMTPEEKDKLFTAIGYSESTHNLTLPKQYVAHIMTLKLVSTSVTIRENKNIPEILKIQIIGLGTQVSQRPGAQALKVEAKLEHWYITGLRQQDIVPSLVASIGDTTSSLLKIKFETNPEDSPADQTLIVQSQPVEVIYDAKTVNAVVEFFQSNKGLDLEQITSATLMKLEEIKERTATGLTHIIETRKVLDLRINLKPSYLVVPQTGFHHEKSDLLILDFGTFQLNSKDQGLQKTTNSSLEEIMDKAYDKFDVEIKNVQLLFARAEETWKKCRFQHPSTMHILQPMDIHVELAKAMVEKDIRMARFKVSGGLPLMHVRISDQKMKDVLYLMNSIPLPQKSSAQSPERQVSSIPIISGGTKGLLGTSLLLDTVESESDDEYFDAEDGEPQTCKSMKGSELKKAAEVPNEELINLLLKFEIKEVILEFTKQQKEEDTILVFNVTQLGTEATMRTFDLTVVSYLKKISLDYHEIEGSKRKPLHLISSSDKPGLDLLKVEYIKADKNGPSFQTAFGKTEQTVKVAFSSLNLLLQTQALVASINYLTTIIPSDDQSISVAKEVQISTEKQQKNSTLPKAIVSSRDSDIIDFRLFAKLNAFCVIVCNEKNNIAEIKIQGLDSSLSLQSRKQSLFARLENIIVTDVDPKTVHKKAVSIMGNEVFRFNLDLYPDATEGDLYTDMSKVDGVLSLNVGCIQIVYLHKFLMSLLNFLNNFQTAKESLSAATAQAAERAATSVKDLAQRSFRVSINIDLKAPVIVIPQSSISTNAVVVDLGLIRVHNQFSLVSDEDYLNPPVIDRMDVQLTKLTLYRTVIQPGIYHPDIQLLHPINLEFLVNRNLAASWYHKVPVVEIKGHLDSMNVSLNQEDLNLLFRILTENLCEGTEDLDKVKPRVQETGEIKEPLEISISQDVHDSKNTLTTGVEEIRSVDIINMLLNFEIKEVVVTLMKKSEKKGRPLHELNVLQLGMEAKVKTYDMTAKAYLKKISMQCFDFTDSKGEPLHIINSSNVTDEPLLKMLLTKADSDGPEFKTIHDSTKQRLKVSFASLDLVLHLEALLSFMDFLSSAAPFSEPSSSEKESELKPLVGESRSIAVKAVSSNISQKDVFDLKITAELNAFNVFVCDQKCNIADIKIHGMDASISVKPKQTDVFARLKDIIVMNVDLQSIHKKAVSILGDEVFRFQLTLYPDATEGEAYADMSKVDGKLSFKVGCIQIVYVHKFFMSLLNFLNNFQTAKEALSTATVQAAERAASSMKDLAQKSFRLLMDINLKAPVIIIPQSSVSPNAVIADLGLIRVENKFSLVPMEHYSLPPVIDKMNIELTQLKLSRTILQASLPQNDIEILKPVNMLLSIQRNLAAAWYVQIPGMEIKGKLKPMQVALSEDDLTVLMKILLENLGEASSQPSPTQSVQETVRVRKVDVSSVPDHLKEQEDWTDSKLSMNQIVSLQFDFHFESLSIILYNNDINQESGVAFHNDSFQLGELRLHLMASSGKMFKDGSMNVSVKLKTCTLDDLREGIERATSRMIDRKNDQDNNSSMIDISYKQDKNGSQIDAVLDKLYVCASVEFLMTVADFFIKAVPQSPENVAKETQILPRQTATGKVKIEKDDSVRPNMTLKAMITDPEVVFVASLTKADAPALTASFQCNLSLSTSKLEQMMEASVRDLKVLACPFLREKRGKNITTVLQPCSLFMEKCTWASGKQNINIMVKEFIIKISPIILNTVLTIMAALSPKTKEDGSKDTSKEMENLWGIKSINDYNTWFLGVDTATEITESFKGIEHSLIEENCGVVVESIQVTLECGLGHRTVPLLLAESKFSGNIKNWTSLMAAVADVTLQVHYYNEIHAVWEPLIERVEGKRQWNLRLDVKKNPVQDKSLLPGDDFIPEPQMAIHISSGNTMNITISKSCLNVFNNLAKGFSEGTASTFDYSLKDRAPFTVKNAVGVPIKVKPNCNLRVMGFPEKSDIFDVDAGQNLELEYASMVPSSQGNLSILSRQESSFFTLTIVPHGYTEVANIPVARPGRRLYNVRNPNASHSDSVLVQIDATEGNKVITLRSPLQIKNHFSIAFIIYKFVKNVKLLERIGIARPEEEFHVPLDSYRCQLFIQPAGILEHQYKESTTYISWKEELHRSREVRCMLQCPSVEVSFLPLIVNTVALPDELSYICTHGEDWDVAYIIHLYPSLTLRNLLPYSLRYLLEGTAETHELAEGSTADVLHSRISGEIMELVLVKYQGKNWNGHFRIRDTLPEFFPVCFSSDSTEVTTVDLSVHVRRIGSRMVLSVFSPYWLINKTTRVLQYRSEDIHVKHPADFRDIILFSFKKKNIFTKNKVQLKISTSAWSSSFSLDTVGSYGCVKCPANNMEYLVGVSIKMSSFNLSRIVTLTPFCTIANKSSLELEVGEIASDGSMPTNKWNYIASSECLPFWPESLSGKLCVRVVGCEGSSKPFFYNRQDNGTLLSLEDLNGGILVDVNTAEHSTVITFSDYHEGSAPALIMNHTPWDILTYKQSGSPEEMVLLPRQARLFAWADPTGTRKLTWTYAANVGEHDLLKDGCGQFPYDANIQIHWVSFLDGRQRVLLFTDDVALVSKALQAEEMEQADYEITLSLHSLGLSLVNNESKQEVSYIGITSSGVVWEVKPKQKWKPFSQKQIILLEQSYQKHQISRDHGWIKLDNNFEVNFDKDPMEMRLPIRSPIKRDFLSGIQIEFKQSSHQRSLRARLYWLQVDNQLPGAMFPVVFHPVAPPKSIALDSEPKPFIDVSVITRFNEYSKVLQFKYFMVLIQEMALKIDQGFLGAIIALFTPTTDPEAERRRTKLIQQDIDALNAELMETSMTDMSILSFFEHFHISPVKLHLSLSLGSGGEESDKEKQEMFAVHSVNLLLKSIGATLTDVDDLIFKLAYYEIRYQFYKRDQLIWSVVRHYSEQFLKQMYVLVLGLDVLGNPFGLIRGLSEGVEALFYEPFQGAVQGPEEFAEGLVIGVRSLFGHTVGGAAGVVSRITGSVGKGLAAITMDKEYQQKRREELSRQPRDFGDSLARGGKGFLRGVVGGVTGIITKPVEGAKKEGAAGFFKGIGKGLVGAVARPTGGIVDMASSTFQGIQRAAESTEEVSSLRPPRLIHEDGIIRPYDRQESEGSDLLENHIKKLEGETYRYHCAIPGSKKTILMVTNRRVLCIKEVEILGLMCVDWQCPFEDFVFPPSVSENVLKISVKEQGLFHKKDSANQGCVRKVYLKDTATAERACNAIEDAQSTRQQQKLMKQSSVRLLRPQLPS
inactive: [1] -0.007 | [2] -0.003 | [3] 0.038 | [4] 0.008 | [5] 0.017 | [6] -0.013 | [7] -0.021 | [8] 0.042 | [9] -0.012 | [10] 0.004

UTP3 (UniProt Q9NQZ2)
inactive: [1] -0.051 | [2] -1.41 | [3] -0.088 | [4] -0.063 | [5] -0.039 | [6] -0.018 | [7] 0.021 | [8] -0.067 | [9] -0.09 | [10] -0.041

ZNF598 isoform 3 (UniProt Q86UK7)
inactive: [1] -0.001 | [2] -0.003 | [3] 0.007 | [4] -0.007 | [5] -0.045 | [6] 0.006 | [7] -0.064 | [8] -0.036 | [9] -0.002 | [10] 0.029

ZC2HC1A (UniProt Q96GY0)
inactive: [1] 0 | [2] -0.134 | [3] 0.058 | [4] 0.18 | [5] 0.073 | [6] -0.043 | [7] -0.1 | [8] -0.054 | [9] 0.009 | [10] -0.012

ZNF593 (UniProt O00488)
inactive: [1] -0.084 | [2] -0.149 | [3] 0.116 | [4] 0.003 | [5] 0.005 | [6] -0.098 | [7] 0.059 | [8] 0 | [9] 0.084 | [10] 0.003

VPS4A (UniProt Q9UN37)
inactive: [1] 0.051 | [2] 0.005 | [3] -0.076 | [4] 0.043 | [5] -0.014 | [6] -0.017 | [7] -0.15 | [8] 0.029 | [9] -0.037 | [10] -0.037

VAC14 (UniProt Q08AM6)
Chain of UniProt Q08AM6 (Q08AM6 whole entry, looked up): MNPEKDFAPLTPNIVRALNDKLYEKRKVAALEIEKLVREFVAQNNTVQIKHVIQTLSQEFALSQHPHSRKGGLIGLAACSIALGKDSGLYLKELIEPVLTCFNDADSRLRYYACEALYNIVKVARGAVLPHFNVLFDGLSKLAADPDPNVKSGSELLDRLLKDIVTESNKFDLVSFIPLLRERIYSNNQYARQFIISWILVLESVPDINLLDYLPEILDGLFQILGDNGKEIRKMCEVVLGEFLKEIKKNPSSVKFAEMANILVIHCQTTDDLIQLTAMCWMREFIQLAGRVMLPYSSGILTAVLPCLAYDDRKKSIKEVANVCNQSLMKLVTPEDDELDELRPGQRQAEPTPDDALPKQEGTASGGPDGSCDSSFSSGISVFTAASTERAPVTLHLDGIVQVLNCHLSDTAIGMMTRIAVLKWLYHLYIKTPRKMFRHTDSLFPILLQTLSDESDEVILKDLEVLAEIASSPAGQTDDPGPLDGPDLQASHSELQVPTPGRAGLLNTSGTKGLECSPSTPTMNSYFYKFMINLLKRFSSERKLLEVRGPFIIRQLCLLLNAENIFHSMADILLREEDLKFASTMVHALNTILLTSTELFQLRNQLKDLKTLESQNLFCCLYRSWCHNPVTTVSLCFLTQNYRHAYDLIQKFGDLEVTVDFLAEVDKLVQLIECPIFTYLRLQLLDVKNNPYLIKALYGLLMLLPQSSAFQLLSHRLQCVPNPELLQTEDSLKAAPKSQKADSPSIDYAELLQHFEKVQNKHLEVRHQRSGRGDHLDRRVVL
inactive: [1] -0.007 | [2] 0.02 | [3] -0.004 | [4] 0.032 | [5] 0.024 | [6] -0.006 | [7] -0.023 | [8] 0.006 | [9] 0.015 | [10] 0.024

VPS54 (UniProt Q9P1Q0)
inactive: [1] -0.018 | [2] -0.061 | [3] 0.059 | [4] -0.117 | [5] 0.213 | [6] -0.044 | [7] -0.114 | [8] -0.019 | [9] -0.079 | [10] 0.036
